Assay outcomes as filed in PubChem BioAssay.
Hits are enriched below; roughly 3.5% of the tested compounds scored in any of these assays.
Bead autofluor: compound fluorescence in toxin protease inhibitor counterscreen. compound autofluorescence counterscreen, microsphere flow cytometry; hits give high values. fluorescence intensity (no concentration beside the values). actives 3.1% (n = 360,000). AID 624483; in the data active = fluorescence intensity above about 16000; inconclusive = no clear call, values can overlap the other calls
BoNT F protease: BoNT F light chain protease inhibition | Multiplex microsphere protease cleavage assay, flow cytometry | inhibition, % at 10 µM | actives 0.22% (n = 360,000) | AID 588497; in the data active = inhibition above about 35%, passing the limit was not always enough; inconclusive = no clear call, values can overlap the other calls; also: plate controls were buffer without enzyme for full effect and enzyme alone for no effect
BoNT-A LC inh2: BoNT A light chain protease inhibition; multiplex microsphere protease substrate cleavage, flow cytometry; inhibition, % at 10 µM; actives 0.17% (n = 360,000); AID 588499; also: plate controls were buffer without enzyme for full effect and enzyme alone for no effect
Anthrax LF prot: anthrax lethal factor protease inhibition; P15917; multiplex microsphere protease cleavage assay, LF; inhibition, % at 10 µM; actives 0.12% (n = 360,000); AID 588501; also: plate controls were buffer without enzyme for full effect and enzyme alone for no effect
Starred values were filed as active, the others as inactive; ? = inconclusive. Rule as the data show it, unless noted: active = inhibition above about 30%; inconclusive = no clear call, values can overlap the other calls; inactive = below that.

SMILES	Bead autofluor	BoNT F protease	BoNT-A LC inh2	Anthrax LF prot
Cc1nc2n[nH]c(N)c2c2c1COC(C)(C)C2	2220	-4.3	-0.4	-0.7
Cc1ccc(OCC(=O)Nc2nnc(C3CCCO3)s2)c(Br)c1 (stereo not drawn)	3791	-4.1	-0.4	0.6
Cc1ccc(-n2c(CCC(=O)O)ccc2-c2cccs2)cc1	23564*	-2.2	-1.5	3.6
COc1ccc(C(=O)Nc2ccc3nc(C)c(C)nc3c2)cc1	3841	6.2	-0.5	10.9
COC(=O)/C(=C1/Oc2cc(C)oc(=O)c2S1)C(F)(F)F	21329*	4.6	?	-7.5
COc1cc2c(cc1OC)CN(C(=O)C1(c3ccccc3)CC1)CC2	19639*	2.9	?	-0.1
CCOC(=O)C1CCCN(C(=O)c2ccc3c(c2)OCO3)C1 (stereo not drawn)	6270	5.2	1.2	-5.7
COc1ccc(CN2CCC(=O)NC2=O)cc1	25338*	-3.6	-6.0	-0.4
Cc1ccc(CSc2nnc(-c3ccc(S(=O)(=O)N4CCCC4)cc3)o2)cc1	22758*	-5.1	0.5	-5.9
COc1ccccc1OCCC(=O)OCC(=O)Nc1ccc2c(c1)OCO2	2911	-3.3	0.5	-2.2
CN(C)/C=C/C(=O)c1cnc(-c2cccc(Cl)c2)s1	4682	42.3*	6.8	-6.9
CC1(C)Cc2nc3n[nH]c(N)c3cc2CO1	24639*	-3.9	-3.4	-2.4
CC(O)(CS(=O)(=O)c1cccc(C(F)(F)F)c1)C(=O)Nc1cccc(C(F)(F)F)c1 (stereo not drawn)	10906	-3.5	0.8	-3.7
COc1ccc(N(C)S(=O)(=O)c2ccc3c(c2)CCC(=O)N3)cc1	20669*	-2.0	-0.2	-3.1
Cc1ccc(-n2ncc3c(NCc4ccccc4)ncnc32)cc1	2961	-7.0	0.1	-8.1
O=C(Nn1c(C2CCC2)nc2ccccc2c1=O)C1CCC1	16974*	13.6	10.6	-4.8
N=c1c(S(=O)(=O)c2ccc(Cl)cc2)cc2c(=O)n3ccccc3nc2n1CCN1CCOCC1	21495*	5.6	4.6	5.9
O=c1[nH]c2cc3c(cc2cc1C(c1nnnn1C1CCCCC1)N1CCSCC1)OCCO3 (stereo not drawn)	22680*	0.1	2.6	6.2
Cc1cc(NC(=O)c2ccccc2)ccc1NC(=O)c1ccccc1Cl	4233	13.6	1.6	4.1
Cn1c(=O)[nH]c(=O)c2c1nc(Br)n2CCCSc1nc2ccccc2o1	17409*	-6.7	?	0.3
Cc1ccc(Cl)cc1N(CC(=O)NCc1ccccc1)S(C)(=O)=O	4034	?	-5.0	-12.8
CCCCCN1C(=O)/C(=C/c2c(N3CCc4ccccc4C3)nc3ccccn3c2=O)SC1=S	21934*	-23.4	24.9	-0.9
Cc1nc2ccccc2n1CC(=O)NCc1ccccc1	22747*	4.3	0.9	0.2
Cc1ccc(CNC(=O)c2cc3c(=O)n4ccccc4nc3n(Cc3ccco3)c2=N)cc1	3533	13.4	9.4	7.2
CCCCC(CCC(=O)Nc1nccs1)C(=O)O (stereo not drawn)	20150*	-0.2	?	-2.5
SMILES	Bead autofluor	BoNT F protease	BoNT-A LC inh2	Anthrax LF prot
Cc1ccc(S(=O)(=O)N[C@@H](CC(C)C)C(=O)NCc2ccco2)cc1	23101*	-1.2	?	-0.4
O=C(CSc1nnc2ccccn12)c1ccc(Cl)cc1	4107	1.8	-0.2	-6.4
O=C(CN1CCOCC1)Nc1ccc(Cl)cc1	3809	?	1.6	-4.1
Cn1c(CN2CCN(CCO)CC2)c(C#N)c2ccccc21	4715	?	3.7	1.2
O=C(NCc1ccccc1)C(c1ccccc1)N(C(=O)c1csnn1)C1CC1 (stereo not drawn)	4029	-7.0	-0.3	-8.0
Cc1ccc(CN2CCN(C(=O)C3CCC3)CC2)cc1	22954*	-2.9	0.6	-9.3
CCCS(=O)(=O)NC(=O)C1(C)CCN(C(=O)c2ccc(C(F)(F)F)cc2)C1 (stereo not drawn)	3712	-3.3	-0.1	-8.4
O=C(O)c1ccccc1-c1ccccc1C(=O)Nc1ccc2c(c1)C(O)c1ccccc1-2 (stereo not drawn)	3650	-9.0	0.1	-3.5
COc1ccc(NC(=O)CCC(=O)OC(C(=O)c2ccccc2)c2ccccc2)cc1 (stereo not drawn)	20295*	-0.5	0.5	-4.1
